According to PubChem BioAssay AID686978 (National Center for Advancing Translational Sciences (NCATS), 2013):
Among all 420,000 compounds or so, about 64,000 (15%) were called active. Not shown: some 27% with an inconclusive outcome. The list is a sample of the results. Values without a mark were called inactive. Calls follow the shape of the dose curve; as a rule, active = well fitted inhibition curve with a large enough effect; inconclusive = small, poorly fitted or top-dose-only effect; inactive = flat fitted curve, though single readings scatter.
% is scaled to controls: 0 for no effect and ±100 for the full control effect; potency is read from the fitted curve at half-maximal effect.

Assay: qHTS for Inhibitors of human tyrosyl-DNA phosphodiesterase 1 (TDP1): qHTS in cells in absence of CPT; also: nearly all actives have a fitted effect of over 55% in size
Conditions: DT40 Tdp1-/- hTDP1 cells, no CPT, ATP luminescence, 48 h; activity change, negative = growth inhibition: at 46.2 µM (top of the series)
In short: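 Chicken DT40 Tdp1-/- cells complemented with human TDP1, screened without camptothecin (DMSO vehicle only), 400 cells/well. Compounds pin-transferred, cells incubated at 37 °C for at least 48 hr. Growth read as ATP-dependent luminescence (CellTiter-Glo, 30 min at RT).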
With `CC1(C(=O)NS(=O)(=O)c2cccc(F)c2)CCN1C(=O)Cc1ccc(Cl)cc1Cl` (stereo unspecified) the “activity change, negative = growth inhibition” value was -9.03%.
In the case of `COc1ccc(Cc2nnnn2CC(=O)O)cc1`, the “activity change, negative = growth inhibition” value is reported as 8.47%.
In the case of `CC(=O)N/C(=C\c1ccccc1)C(=O)OC(C)C(=O)N(C)c1ccccc1` (stereo unspecified), the “activity change, negative = growth inhibition” value is reported as -23.1%.
For `O=C(NCc1cccnc1)c1ccc(CS(=O)(=O)c2ccc(Br)cc2)o1`, the Potency was 14.6 µM (active).
With `O=C(O)CCCCc1nc2ccccc2s1` the “activity change, negative = growth inhibition” value was 9.54%.
With `CCOC(=O)c1ccc(NC2Nc3cc(C)nn3S2)cc1` (stereo unspecified) the “activity change, negative = growth inhibition” value was 3%.
In the case of `CN(c1nc2ccccc2n2c(-c3ccco3)nnc12)S(=O)(=O)c1ccccc1`, the “activity change, negative = growth inhibition” value is reported as -12.7%.
For `O=C(NCC(c1cccnc1)N1CCc2ccccc21)c1cccc(C(F)(F)F)c1` (stereo unspecified), the Potency was 14.6 µM (active).
In the case of `Cc1cc(NC(=O)CC(C)C)cc(-c2nc3ncccc3o2)c1O`, the “activity change, negative = growth inhibition” value is reported as -1.14%.
In the case of `COc1ccc(CC(=O)Nc2sc(Cc3ccccc3)c(C)c2C(N)=O)cc1`, the “activity change, negative = growth inhibition” value is reported as -17.9%.
For `COc1ccccc1C(=O)NCCC(=O)NN1C(=O)NC2(CCCCC2)C1=O`, the “activity change, negative = growth inhibition” value was -12%.
With `Cc1cc(C)cc(N(CC(=O)NC2CCCC2)C(=O)CCC(=O)Nc2nccs2)c1` the “activity change, negative = growth inhibition” value was -15.3%.
In the case of `Cc1c(Cl)cccc1NC(=O)CCC(=O)N/N=C/c1ccco1`, the “activity change, negative = growth inhibition” value is reported as 15.7%.
With `Oc1ccccc1-c1nc(/C=C/c2ccc(F)cc2)no1` the “activity change, negative = growth inhibition” value was -29.4%.
In the case of `Cc1cc(C(=O)COc2ccccc2Cl)c(C)n1C1CC1`, the Potency is reported as 6.51 µM (active).
In the case of `O=C(N=C1SC2CS(=O)(=O)CC2N1c1ccccc1)c1ccccc1` (stereo unspecified), the “activity change, negative = growth inhibition” value is reported as -18.2%.
For `CCCCOCCCNC(=O)c1ccccc1OCC`, the “activity change, negative = growth inhibition” value was -11.3%.
With `COc1cccc(C(=O)NCCSc2ccc(Br)cc2)c1` the “activity change, negative = growth inhibition” value was -15.9%.
In the case of `O=C(CCN1CCc2ccccc2C(O)(c2ccccc2)C1)c1ccc2c(c1)OCCO2` (stereo unspecified), the Potency is reported as 2.91 µM (active).
In the case of `Cc1nc(NC(=O)CCC(=O)O)sc1C(=O)N(C)C`, the “activity change, negative = growth inhibition” value is reported as -11.7%.
With `C/C(=N\NC(=S)NCc1ccccc1)c1ccc(Cl)cc1` the Potency was 18.4 µM (active).
With `Cc1cc(Nc2ccccc2)n(CCC#N)n1` the “activity change, negative = growth inhibition” value was -13.7%.
For `Cc1ccc(S(=O)(=O)CC(=O)Nc2c(C)n(C)n(-c3ccccc3)c2=O)cc1`, the “activity change, negative = growth inhibition” value was 20.7%.
With `CC1CC2=C(CC1/C=N/NC(N)=S)C(C)(C)CCC2` (stereo unspecified) the Potency was 3.26 µM (active).
In the case of `COc1ccc(OC)c(CN2C(=O)CCC2(C)C(=O)NC2CCCCCC2)c1` (stereo unspecified), the “activity change, negative = growth inhibition” value is reported as 3.78%.
For `CCOCCCNC(=O)C(NC(=O)c1ccc(=O)[nH]c1)c1ccc(Cl)cc1` (stereo unspecified), the “activity change, negative = growth inhibition” value was -14.6%.
With `COc1ccc(C(=O)n2nc(C)c(Br)c2C)cc1OC` the “activity change, negative = growth inhibition” value was -0.43%.
With `CC1OC(OCC2OC(Oc3c(-c4ccc(O)c(O)c4)oc4cc(O)cc(O)c4c3=O)C(O)C(O)C2O)[C@@H](O)C(O)C1O` (stereo partly specified) the “activity change, negative = growth inhibition” value was 14.4%.
For `COc1ccc(C(=O)N2CCC[C@@]3(CCN(C(=O)NC(C)C)C3)C2)cc1`, the “activity change, negative = growth inhibition” value was -2.74%.
With `CCc1ccc(S(=O)(=O)N/N=C\c2ccc([N+](=O)[O-])o2)cc1` the Potency was 16.4 µM (active).
In the case of `CCOC(=O)N1CCN(S(=O)(=O)c2ccc(-n3cnnn3)cc2)CC1`, the “activity change, negative = growth inhibition” value is reported as -12.2%.
